This test has as its target Ubiquitin carboxyl-terminal hydrolase 9X (Homo sapiens) (UniProt Q93008). Put plainly: binders of human deubiquitinase USP9X – biophysical, surface plasmon resonance, orthogonal assay, late-stage follow-up (AID 652234). The conditions noted are these: Recombinant USP9X, SPR Biacore T200, RU; at 100 µM (top of the series).

Activity calls are given as the source filed them. How the calls were made is not given here.

Chain of Ubiquitin carboxyl-terminal hydrolase 9X (Homo sapiens) (Q93008 whole entry, looked up): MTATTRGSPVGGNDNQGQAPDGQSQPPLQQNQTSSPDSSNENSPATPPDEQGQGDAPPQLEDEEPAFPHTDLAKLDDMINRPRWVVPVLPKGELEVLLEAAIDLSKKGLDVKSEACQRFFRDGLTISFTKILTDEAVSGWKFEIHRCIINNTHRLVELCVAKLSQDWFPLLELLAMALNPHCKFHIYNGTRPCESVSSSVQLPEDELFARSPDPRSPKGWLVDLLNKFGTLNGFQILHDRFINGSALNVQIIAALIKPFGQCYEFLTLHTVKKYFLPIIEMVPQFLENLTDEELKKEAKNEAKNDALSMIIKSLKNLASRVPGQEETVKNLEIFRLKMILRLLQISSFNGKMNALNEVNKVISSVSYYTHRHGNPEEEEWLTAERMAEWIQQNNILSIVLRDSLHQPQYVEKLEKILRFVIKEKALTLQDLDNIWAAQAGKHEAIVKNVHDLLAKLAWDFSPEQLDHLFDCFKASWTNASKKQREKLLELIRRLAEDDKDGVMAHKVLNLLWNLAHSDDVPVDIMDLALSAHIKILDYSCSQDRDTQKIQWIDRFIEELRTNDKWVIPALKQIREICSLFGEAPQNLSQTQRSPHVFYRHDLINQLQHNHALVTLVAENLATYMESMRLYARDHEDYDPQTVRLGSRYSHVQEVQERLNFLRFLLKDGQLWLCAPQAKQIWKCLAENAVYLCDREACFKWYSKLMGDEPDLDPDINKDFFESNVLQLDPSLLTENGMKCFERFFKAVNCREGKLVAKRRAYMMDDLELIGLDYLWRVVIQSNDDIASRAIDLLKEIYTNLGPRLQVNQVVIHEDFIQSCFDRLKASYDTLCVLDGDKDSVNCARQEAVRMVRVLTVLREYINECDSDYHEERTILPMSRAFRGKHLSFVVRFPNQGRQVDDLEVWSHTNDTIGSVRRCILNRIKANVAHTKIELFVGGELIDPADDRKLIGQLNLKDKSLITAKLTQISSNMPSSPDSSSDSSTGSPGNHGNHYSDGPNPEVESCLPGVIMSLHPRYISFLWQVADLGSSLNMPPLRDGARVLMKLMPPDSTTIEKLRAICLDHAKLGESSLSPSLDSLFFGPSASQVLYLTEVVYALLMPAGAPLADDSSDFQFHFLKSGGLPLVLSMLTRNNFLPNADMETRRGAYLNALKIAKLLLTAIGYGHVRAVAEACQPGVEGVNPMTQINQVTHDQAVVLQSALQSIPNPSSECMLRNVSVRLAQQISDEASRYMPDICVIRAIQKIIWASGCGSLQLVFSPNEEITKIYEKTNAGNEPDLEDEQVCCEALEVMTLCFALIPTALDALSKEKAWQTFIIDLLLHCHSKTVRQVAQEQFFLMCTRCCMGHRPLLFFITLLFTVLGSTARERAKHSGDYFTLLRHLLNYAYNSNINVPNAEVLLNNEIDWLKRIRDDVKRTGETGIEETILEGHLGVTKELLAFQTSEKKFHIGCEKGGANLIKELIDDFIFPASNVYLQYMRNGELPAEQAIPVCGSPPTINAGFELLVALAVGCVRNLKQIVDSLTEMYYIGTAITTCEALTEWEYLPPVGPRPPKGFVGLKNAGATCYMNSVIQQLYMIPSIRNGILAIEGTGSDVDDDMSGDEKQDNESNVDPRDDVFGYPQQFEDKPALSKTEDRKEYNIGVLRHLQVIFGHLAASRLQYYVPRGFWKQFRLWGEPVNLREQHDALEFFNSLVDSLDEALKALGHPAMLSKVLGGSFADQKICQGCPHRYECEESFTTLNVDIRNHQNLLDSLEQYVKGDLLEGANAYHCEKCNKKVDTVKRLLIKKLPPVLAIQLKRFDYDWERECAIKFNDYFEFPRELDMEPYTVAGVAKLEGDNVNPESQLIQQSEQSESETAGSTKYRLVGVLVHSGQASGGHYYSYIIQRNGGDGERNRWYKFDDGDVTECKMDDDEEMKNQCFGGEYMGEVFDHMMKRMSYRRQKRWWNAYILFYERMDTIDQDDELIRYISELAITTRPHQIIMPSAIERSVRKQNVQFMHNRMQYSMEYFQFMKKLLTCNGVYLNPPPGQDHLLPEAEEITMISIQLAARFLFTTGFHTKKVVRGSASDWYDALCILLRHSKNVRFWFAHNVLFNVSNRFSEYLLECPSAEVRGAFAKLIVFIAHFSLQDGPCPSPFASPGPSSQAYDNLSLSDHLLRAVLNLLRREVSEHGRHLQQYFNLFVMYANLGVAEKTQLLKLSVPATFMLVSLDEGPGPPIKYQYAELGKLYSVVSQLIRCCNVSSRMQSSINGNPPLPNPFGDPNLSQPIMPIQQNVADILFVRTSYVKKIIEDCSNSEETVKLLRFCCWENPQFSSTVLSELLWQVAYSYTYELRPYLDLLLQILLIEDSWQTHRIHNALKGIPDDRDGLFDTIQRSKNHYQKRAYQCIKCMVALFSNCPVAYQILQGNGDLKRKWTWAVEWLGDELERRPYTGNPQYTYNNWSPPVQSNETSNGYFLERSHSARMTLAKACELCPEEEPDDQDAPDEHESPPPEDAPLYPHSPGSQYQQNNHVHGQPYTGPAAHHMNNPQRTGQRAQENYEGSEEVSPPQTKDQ

With `C[C@@H]1CN([C@@H](C)CO)C(=O)c2cccc(NC(=O)Nc3cccc4ccccc34)c2O[C@H]1CN(C)S(=O)(=O)c1ccc2c(c1)OCCO2`, the binding signal (RU), higher = more binding is 11.2 (active).
